Assay results taken from PubChem BioAssay AID1159580 (chemical genetic matrix, 2015).
Hit rate of the full screen: of about 5,500 compounds, about 2,000 (36%) were called active. About 18% were inconclusive and are not listed. No stated cut-off is given here; in the data, active means normalized growth mostly below about 0.91 (no sharp cut-off); inconclusive means no clear call, values can overlap the other calls; inactive means mostly above about 0.92. Some of the results follow.

Assay: chemical genetic growth profiling, strain panel (AID 1159580);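 further: tested at 20 µM; growth read once vehicle control cultures reached saturation at 30 °C; 1 = growth at the plate median or of vehicle wells; lower values mean less growth of the strain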
Conditions: S. cerevisiae deletion strains, growth OD
[1] = locus YAR019C, strain CDC15, active compounds read low
[2] = locus YBL105C, strain PKC1, active compounds read low
[3] = locus YBR135W, strain CKS1, active compounds read low
[4] = locus YBR136W, strain MEC1, active compounds read low
[5] = locus YBR160W, strain CDC28, active compounds read low
[6] = locus YDL017W, strain CDC7, active compounds read low
[7] = locus YDL028C, strain MPS1, active compounds read low
[8] = locus YDL101C, strain DUN1, active compounds read low
[9] = locus YDL108W, strain KIN28, active compounds read low
[10] = locus YDL132W, strain cdc53, active compounds read low
[11] = locus YDL214C, strain PRR2, active compounds read low
[12] = locus YDR052C, strain DBF4, active compounds read low
[13] = locus YDR054C, strain cdc34, active compounds read low
[14] = locus YDR226W, strain ADK1, active compounds read low
[15] = locus YDR477W, strain SNF1, active compounds read low
[16] = locus YER123W, strain YCK3, active compounds read low
[17] = locus YER133W, strain GLC7, active compounds read low
[18] = locus YFL009W, strain cdc4, active compounds read low
[19] = locus YFL029C, strain CAK1, active compounds read low
[20] = locus YFR003C, strain YPI1, active compounds read low
[21] = locus YFR019W, strain FAB1, active compounds read low
[22] = locus YFR028C, strain CDC14, active compounds read low
[23] = locus YGR040W, strain KSS1, active compounds read low
[24] = locus YGR052W, strain FMP48, active compounds read low
[25] = locus YGR092W, strain DBF2, active compounds read low
[26] = locus YHR030C, strain SLT2, active compounds read low
[27] = locus YHR079C, strain IRE1, active compounds read low
[28] = locus YHR082C, strain KSP1, active compounds read low
[29] = locus YHR205W, strain SCH9, active compounds read low
[30] = locus YIL147C, strain SLN1, active compounds read low
[31] = locus YJL095W, strain BCK1, active compounds read low
[32] = locus YJL128C, strain PBS2, active compounds read low
[33] = locus YJL157C, strain FAR1, active compounds read low
[34] = locus YJR016C, strain ILV3, active compounds read low
[35] = locus YJR066W, strain TOR1 (second series), active compounds read low
[36] = locus YJR066W, strain TOR1, active compounds read low
[37] = locus YKL048C, strain ELM1, active compounds read low
[38] = locus YKL067W, strain YNK1, active compounds read low
[39] = locus YKL101W, strain HSL1, active compounds read low
[40] = locus YKL193C, strain SDS22, active compounds read low
[41] = locus YKL203C, strain TOR2, active compounds read low
[42] = locus YLR113W, strain HOG1, active compounds read low
[43] = locus YLR133W, strain CKI1, active compounds read low
[44] = locus YLR403W, strain SFP1, active compounds read low
[45] = locus YML070W, strain DAK1, active compounds read low
[46] = locus YMR001C, strain CDC5, active compounds read low
[47] = locus YMR205C, strain PFK2 (second series), active compounds read low
[48] = locus YMR277W, strain FCP1, active compounds read low
[49] = locus YNL006W, strain LST8, active compounds read low
[50] = locus YNL020C, strain ARK1, active compounds read low
[51] = locus YNL161W, strain CBK1, active compounds read low
[52] = locus YNL183C, strain NPR1, active compounds read low
[53] = locus YNL207W, strain RIO2, active compounds read low
[54] = locus YNL222W, strain SSU72, active compounds read low
[55] = locus YNL307C, strain MCK1 (second series), active compounds read low
[56] = locus YOL078W, strain AVO1, active compounds read low
[57] = locus YOL136C, strain PFK27, active compounds read low
[58] = locus YOR119C, strain RIO1, active compounds read low
[59] = locus YOR231W, strain MKK1, active compounds read low
[60] = locus YOR329C, strain SCD5, active compounds read low
[61] = locus YPL031C, strain PHO85, active compounds read low
[62] = locus YPL153C, strain RAD53, active compounds read low
[63] = locus YPL204W, strain HRR25, active compounds read low
[64] = locus YPL209C, strain IPL1, active compounds read low
[65] = locus YPL256C, strain CLN2, active compounds read low
[66] = locus YPR025C, strain CCL1, active compounds read low
[67] = locus YPR106W, strain ISR1, active compounds read low
[68] = locus YPR111W, strain DBF20, active compounds read low
[69] = strain NNK1, active compounds read low
[70] = strain TSCII, active compounds read low
[71] = locus YOR061W, strain CKA2, active compounds read low

Measured: normalized growth

Cc1nnsc1C(=O)NNc1ccc(F)cc1F
active: [16] 0.459 | [21] 0.584 | [26] 0.831 | [42] 0.683 | [65] 0.602
inactive: [1] 0.951 | [2] 0.951 | [3] 0.956 | [4] 0.961 | [5] 0.956 | [6] 0.949 | [7] 0.97 | [8] 0.956 | [9] 0.965 | [10] 0.955 | [11] 0.706 | [12] 0.954 | [13] 0.929 | [14] 0.953 | [15] 0.711 | [17] 0.827 | [18] 0.965 | [19] 0.941 | [20] 0.968 | [22] 0.952 | [23] 0.789 | [24] 0.646 | [25] 0.636 | [27] 0.925 | [28] 0.85 | [29] 0.924 | [30] 0.967 | [31] 0.544 | [32] 0.938 | [33] 0.804 | [34] 0.962 | [35] 0.683 | [36] 0.791 | [37] 0.952 | [38] 0.819 | [39] 0.917 | [40] 0.96 | [41] 0.928 | [43] 0.812 | [44] 0.883 | [45] 0.696 | [46] 0.949 | [47] 0.906 | [48] 0.959 | [49] 0.975 | [50] 0.92 | [51] 0.945 | [52] 0.837 | [53] 0.961 | [54] 0.954 | [55] 0.678 | [56] 0.955 | [57] 0.808 | [58] 0.911 | [59] 0.908 | [60] 0.958 | [61] 0.858 | [62] 0.832 | [63] 0.917 | [64] 0.943 | [66] 0.957 | [67] 0.963 | [68] 0.966 | [69] 0.977 | [70] 0.947

Cc1nnsc1C(=O)NNc1c(Cl)cccc1Cl
inactive: [1] 0.975 | [2] 0.974 | [3] 0.976 | [4] 0.977 | [5] 0.973 | [6] 0.979 | [7] 0.978 | [8] 0.993 | [9] 0.981 | [10] 0.982 | [11] 0.951 | [12] 0.985 | [13] 0.982 | [14] 0.986 | [15] 0.959 | [16] 0.933 | [17] 0.97 | [18] 0.98 | [19] 0.972 | [20] 0.98 | [21] 0.958 | [22] 0.981 | [23] 0.926 | [24] 1.02 | [25] 0.952 | [26] 1.02 | [27] 0.982 | [28] 1.02 | [29] 0.942 | [30] 0.981 | [31] 0.992 | [32] 0.926 | [33] 0.939 | [34] 0.984 | [35] 0.926 | [36] 1.05 | [37] 0.958 | [38] 0.948 | [39] 0.905 | [40] 0.98 | [41] 1.02 | [43] 0.939 | [44] 0.935 | [45] 0.927 | [46] 0.978 | [47] 0.941 | [48] 0.98 | [49] 0.993 | [50] 0.946 | [51] 0.979 | [52] 0.983 | [53] 0.988 | [54] 0.973 | [55] 0.948 | [56] 0.978 | [57] 0.927 | [71] 0.927 | [58] 1.01 | [59] 0.925 | [60] 0.977 | [61] 0.971 | [62] 0.949 | [63] 0.952 | [64] 0.973 | [65] 0.921 | [66] 0.975 | [67] 0.965 | [68] 0.976 | [69] 0.978 | [70] 0.977
active: [42] 0.844

Cc1cc(Cl)ccc1NNC(=O)c1snnc1C
active: [26] 0.815 | [42] 0.84
inactive: [1] 0.971 | [2] 0.949 | [3] 0.967 | [4] 0.949 | [5] 0.959 | [6] 0.951 | [7] 0.969 | [8] 0.968 | [9] 0.955 | [10] 0.978 | [11] 0.907 | [12] 0.957 | [13] 0.974 | [14] 0.977 | [15] 0.907 | [16] 0.816 | [17] 0.909 | [18] 0.979 | [19] 0.957 | [20] 0.957 | [21] 0.885 | [22] 0.958 | [23] 0.881 | [24] 0.965 | [25] 0.824 | [27] 0.919 | [28] 0.979 | [29] 0.919 | [30] 0.966 | [31] 0.888 | [32] 0.943 | [33] 0.881 | [34] 0.977 | [35] 0.841 | [36] 0.972 | [37] 0.935 | [38] 0.919 | [39] 0.914 | [40] 0.96 | [41] 0.962 | [43] 0.891 | [44] 0.887 | [45] 0.865 | [46] 0.951 | [47] 0.922 | [48] 0.958 | [49] 0.974 | [50] 0.894 | [51] 0.956 | [52] 0.942 | [53] 0.96 | [54] 0.956 | [55] 0.794 | [56] 0.954 | [57] 0.885 | [71] 0.866 | [58] 0.96 | [59] 0.878 | [60] 0.963 | [61] 0.911 | [62] 0.881 | [63] 0.874 | [64] 0.943 | [65] 0.881 | [66] 0.955 | [67] 0.976 | [68] 0.979 | [69] 0.955 | [70] 0.962

O=C(NNc1ccccc1F)c1ccno1
inactive: [1] 0.981 | [2] 0.97 | [3] 0.976 | [4] 0.98 | [5] 0.977 | [6] 0.987 | [7] 0.981 | [8] 0.979 | [9] 0.983 | [10] 0.973 | [11] 0.942 | [12] 0.979 | [13] 0.975 | [14] 0.983 | [15] 0.948 | [16] 0.869 | [17] 0.957 | [18] 0.986 | [19] 0.979 | [20] 0.982 | [21] 0.92 | [22] 0.982 | [23] 0.915 | [24] 1.01 | [25] 0.904 | [26] 0.959 | [27] 0.952 | [28] 0.998 | [29] 0.934 | [30] 0.983 | [31] 0.937 | [32] 0.972 | [33] 0.929 | [34] 0.979 | [35] 0.886 | [36] 1.01 | [37] 0.937 | [38] 0.943 | [39] 0.905 | [40] 0.978 | [41] 1.01 | [42] 0.863 | [43] 0.93 | [44] 0.934 | [45] 0.906 | [46] 0.979 | [47] 0.95 | [48] 0.986 | [49] 0.993 | [50] 0.929 | [51] 0.979 | [52] 0.937 | [53] 0.984 | [54] 0.976 | [55] 0.924 | [56] 0.98 | [57] 0.909 | [71] 0.884 | [58] 0.996 | [59] 0.888 | [60] 0.985 | [61] 0.964 | [62] 0.909 | [63] 0.937 | [64] 0.976 | [65] 0.914 | [66] 0.978 | [67] 0.968 | [68] 0.961 | [69] 0.983 | [70] 0.977
